FLuc inh: blocks purified firefly luciferase enzyme activity | AID 1347043 | purified P. pyralis luciferase, luminescence, biochemical | 2.5% of 76,000 active | Potency, µM (top dose mostly 115 µM), usual class: inhibitors | P08659; note: nearly all actives have a fitted effect of over 65% in size
Target sequence (P08659 whole entry, looked up): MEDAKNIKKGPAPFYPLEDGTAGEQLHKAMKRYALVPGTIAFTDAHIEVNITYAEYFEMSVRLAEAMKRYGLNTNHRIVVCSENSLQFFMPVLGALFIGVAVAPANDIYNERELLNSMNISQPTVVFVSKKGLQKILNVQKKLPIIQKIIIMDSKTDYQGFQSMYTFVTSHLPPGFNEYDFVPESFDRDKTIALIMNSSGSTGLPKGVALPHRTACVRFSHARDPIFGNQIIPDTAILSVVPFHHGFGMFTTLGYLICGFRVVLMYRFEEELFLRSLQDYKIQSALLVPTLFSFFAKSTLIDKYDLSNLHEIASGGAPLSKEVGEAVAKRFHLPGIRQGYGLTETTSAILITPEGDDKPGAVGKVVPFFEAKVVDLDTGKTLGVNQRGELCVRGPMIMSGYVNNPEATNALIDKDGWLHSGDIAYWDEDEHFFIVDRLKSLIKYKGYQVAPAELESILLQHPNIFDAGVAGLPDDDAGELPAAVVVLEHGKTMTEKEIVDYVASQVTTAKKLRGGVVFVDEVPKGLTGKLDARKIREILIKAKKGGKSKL
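Luminescence read by CCD imager after adding enzyme (10nM final) to wells holding compound, titrated in qHTS. Substrates 10uM each D-luciferin and ATP; buffer 50mM Tris acetate pH 7.5, 10mM Mg acetate, Tween-20, BSA.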
NIH3T3 tox: kills NIH 3T3 cells. AID 1345082. Potency, µM (highest dose often 96.7 µM), inactives show at the top dose activity change, negative = cytotoxicity, most hits filed as inhibitors. NIH 3T3 viability, CellTiter-Glo ATP luminescence, 48-72 h. 4.3% of 94,000 active; note: nearly all actives have a fitted effect of over 55% in size
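NIH 3T3 cells at 400 cells/well received 23 nL of compound by pintool and were incubated 48 or 72 h at 37 °C. Viability was read as ATP-coupled CellTiter-Glo luminescence.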
HEK cytotox: cytotoxic compounds in HEK 293 cells | HEK 293 viability, ATP luminescence (CellTiter-Glo), 48-72 h | 6.6% of 94,000 active | Potency, µM (top dose mostly 115 µM), inactives show at the top dose activity change, negative = cytotoxicity, actives largely listed as inhibitors | AID 1345083; note: nearly all actives have a fitted effect of over 60% in size
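CellTiter-Glo luminescence (cellular ATP) was read after 48 or 72 hr of compound exposure at 37 degree Celsius. Cells were HEK 293 plated at 250 cells/well.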
hNpr1 antagonist: human Npr1 receptor antagonism; Potency, µM (series often up to 46.3 µM), without a hit: at the highest dose activity change, negative = inhibition, hits mostly inhibitors; AID 1347048; 1.6% of 76,000 active; HEK293 hNpr1 GloSensor cGMP, ANP-stimulated luminescence; calls by dose curve; note: nearly all actives have a fitted effect of over 60% in size
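Compound pre-incubated 30 min at room temperature on GloSensor-loaded HEK293 cells stably carrying hNpr1 and the pGS-40F cGMP biosensor. Stimulation uses hNppA at 0.1 nM final; luminescence is taken at baseline and 20 min post-agonist.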
Starred values were filed as active, the others as inactive; i = inactive; ? = inconclusive; · = no result given; [ ] = remark or other dose. Shown are actives, neighbours in structure and some others; about 11% of the full set was active somewhere. Unless noted, calls come from the whole dose curve; as a rule, active = well fitted curve in the direction sought with a large enough effect; inconclusive = small, poorly fitted or top-dose-only effect, or another doubt; inactive = no such curve, though single readings can be large; an effect the other way counts as inactive or inconclusive. % is set by controls: 0 for no effect and ±100 for the full control effect; potency is the fitted concentration of half-maximal effect.

SMILES	FLuc inh	NIH3T3 tox	HEK cytotox	hNpr1 antagonist
Cc1cc(C)cc(-c2ccc(CN3CCCC3C(=O)NCc3cccnc3)cc2)c1 (centres undefined)	·	?	50.1µM*	·
Cc1cccc(-c2ncc3c(n2)OCCN(c2cccc(C(F)(F)F)c2)C3=O)c1	?	-16.6%[138 µM]	?	-23.6%[70.6 µM]
CCc1ccc(NC(=O)Cn2ccn3nc4c(c3c2=O)CC(C)CC4)cc1 (centres undefined)	i	?	44.7µM*	0.4%
COCCc1noc(CC2CCOC3(CCN(C(=O)c4ccc(OC)cc4)CC3)C2)n1 (centres undefined)	·	-6.1%	-4.2%	·
COCCCNC(=O)c1cn2cc(-c3cccc(C#N)c3)sc2n1	·	44.7µM*	?	·
N#Cc1ccc(CN2CCCCCCNC(=O)[C@@H]3C[C@@H](C(=O)NCCc4cnc[nH]4)C[C@@H]32)cc1	i	-6.2%	-10.9%	-7.6%
COc1ccc(C(=O)N2CCOCC3(CN(Cc4ccccc4)C3)C2)c(OC)n1	i	31.6µM*	44.7µM*	3.4%[70.6 µM]
O=C(CN1CCCc2nc(-c3ccncc3)ncc2C1=O)NCCN1CCOCC1	i	-0.7%	-4.3%	-21.1%
CCCNC(=O)c1cccc2c1CCN2S(=O)(=O)c1ccc(C)cc1	i	?	?	?
O=c1[nH]ccn1C1CCN([S+](=O)([O-])c2cccc(C(F)(F)F)c2)CC1	·	?	-19.4%	·
O=C(Nc1ccon1)c1cnc2n[nH]c(-c3ccccc3)c2n1	i	31.6µM*	?	-4.7%[70.6 µM]
O=C(NCCn1ccn2nc(-c3ccc(F)cc3)cc2c1=O)c1cccc2[nH]ccc12	i	i	i	-12.7%
CN(Cc1cc(C[C@@H]2C[C@H](NS(C)(=O)=O)C2(C)C)no1)c1ccccc1	i	?	?	-9.7%[70.6 µM]
CCC1(N2CCN(C)CC2)CCN(S(=O)(=O)c2ccccc2)C1 (centres undefined)	i	-4.0%	-3.4%	-5.7%
CN1c2cccnc2CN(CC2CCCCC2)CC[C@H]1CO	i	50.1µM*	?	-1.7%[70.6 µM]
Cc1nc(-c2cnccn2)n(CC(=O)Nc2ccc3c(c2)OCCO3)c(=O)c1C	i	-8.5%	9.1%	-14.3%
COCC1CN(Cc2cccc(C(F)(F)F)c2)CC12CCNCC2 (centres undefined)	i	?	89.1µM*	1.5%
O=C(c1ccc(Cl)cc1)N1CCOC(CN(C(=O)c2ccc(F)cc2)C2CCCC2)C1 (centres undefined)	i	?	44.7µM*	-16.9%
COc1ccc(-c2noc([C@@H]3Cc4nc[nH]c4CN3C(=O)Nc3ccccc3)n2)cc1	31.6µM*	?	?	?
COc1ccccc1CNC(=O)C[C@@H]1CCNC[C@@H]1Cc1cc(C(C)(C)C)on1	i	100µM*	100µM*	-13.0%[70.6 µM]
O=C(c1ccc2c(c1)OCO2)N1CCN(c2cc(-c3ccc(F)cc3)[nH]n2)CC1	i	14.1µM*	?	?
COc1ccc(Nc2ccnc(N3CCCC(C(=O)N4CCC(Cc5ccccc5)CC4)C3)n2)cc1 (centres undefined)	·	28.2µM*	20µM*	·
COc1ccc(-c2cn3cc(C(=O)NCc4ccccc4)nc3s2)cc1	·	-10.0%	-19.6%	·
COc1ccccc1-c1ccc(CN2CCCCC2C(=O)NCc2ccccc2Cl)cc1 (centres undefined)	·	28.2µM*	?	·
Cc1ccc(C2NC(=O)N(CC(=O)Nc3ccc(C(F)(F)F)cc3)C3=C2C(=O)OC3)cc1 (centres undefined)	i	31.6µM*	25.1µM*	?
SMILES	FLuc inh	NIH3T3 tox	HEK cytotox	hNpr1 antagonist
Cc1cc(-c2cnc3n[nH]c(-c4ccccc4)c3n2)ccn1	i	?	?	-18.3%[70.6 µM]
COc1ccccc1CN1CCCC(c2nn(-c3ccc(Cl)cc3)c(=O)[nH]2)C1 (centres undefined)	i	?	?	21.2%
CC1=C[C@@H](CNCc2ccco2)[C@H](C(C)C)C[C@H]1Cc1nnc(-c2ccccc2F)o1	i	?	79.4µM*	-21.1%[70.6 µM]
O=C(Nc1cccc(Cl)c1)C1CCc2nnc(C3CC3)n21 (centres undefined)	·	-17.1%	-9.1%	·
COc1ccc(Nc2ccnc(N3CCC(C(=O)N4CCOCC4)CC3)n2)cc1	·	-25.1%	-29.7%	·
Cc1nc(N2CCCCC2)n(CC(=O)Nc2ccc(F)cc2)c(=O)c1C	i	?	?	-5.8%
O=C(c1ccc2cc[nH]c2c1)N1CCC2(CC1)N=C(c1ccccc1)NO2	28.2µM*	-19.8%	?	-20.0%
Cc1ccc(C)c(Cn2c(-c3ccc(Cl)cc3)nc(C)c(CCO)c2=O)c1	i	?	?	3.6%
O=C1c2c(nc(COc3ccccc3)n2Cc2ccccc2)NCCN1CC1CC1	i	?	?	-14.7%[70.6 µM]
CCNC(=O)[C@@H]1CCCN1[C@@H](C(=O)NC)c1ccc(OC)cc1	i	-1.3%[138 µM]	-2.7%[172 µM]	0.1%[70.6 µM]
COc1cccc(Nc2cc(CN3CCC(C)(NC(C)=O)CC3)cc(OC)c2)c1	i	100µM*	112µM*	-1.2%[70.6 µM]
CC(C)C(=O)N1CCN(CCCn2nc3n(c2=O)CCCC3)CC1	·	-10.7%	-15.1%	·
Cc1nc(-c2ccc(Cl)cc2)n(Cc2ccc(F)c(F)c2)c(=O)c1CCO	i	?	44.7µM*	-22.9%
CCC(CC)C(=O)NC[C@@H]1C=C(C)[C@H](Cc2nc3ccc(C)cc3[nH]2)C[C@H]1C(C)C	i	?	63.1µM*	-16.9%[70.6 µM]
CC(=O)N1CCN(c2ncnc3c2CN(C2CCCC2)C(=O)CN3C)CC1	·	-17.5%	-4.2%	·
Cc1noc(-c2ccc(OC3CN(C(=O)NC4CCCCC4)C3)cc2)n1	i	?	39.8µM*	?
COc1ccc(C(=O)Nc2ccc(-c3noc([C@@H]4CCCN4Cc4ccncc4)n3)cn2)cc1	?	?	?	12.6µM*
CCCNC(=O)c1cccc2c1CCN2S(=O)(=O)c1ccc(OC)cc1	i	-21.5%	?	?
Clc1ccc(-c2cnc([C@@H]3COCCN3CC3CC3)[nH]2)s1	i	?	89.1µM*	-4.7%[70.6 µM]
Cc1nc(N2CCC(NC(=O)c3cc4ccccc4[nH]3)CC2)cc(C(F)(F)F)n1	?	?	?	7.94µM*
Cc1nc(-c2ccccc2)n(Cc2cc(F)cc(F)c2)c(=O)c1CCO	i	?	?	-1.7%
COc1ncccc1-c1nc(-c2c(C)noc2C)cc2c1cc(-c1ccccc1)n2C	i	25.1µM*	28.2µM*	-24.2%[70.6 µM]
COc1ccccc1-c1ccc(C(=O)N2CCC(C(=O)NCC3CC3)CC2)cc1	·	-25.1%	?	·
COCCN1Cc2ccc(NCC(C)C)nc2C(C)(C(=O)Nc2ccc(OC)cc2)C1 (centres undefined)	?	44.7µM*	?	-9.6%[70.6 µM]
